# Screens (PubChem)
# LYPLA1 inh – LYPLA1 inhibitors, primary screen, counter-screen for PME1 inhibitor project, biochemical, fluorescence polarization, FP-Rh probe ABPP; Acyl-protein thioesterase 1 (Homo sapiens), O75608; recombinant LYPLA1; inhibition, % at 5.9 µM; actives 0.16% (n = 320,000); AID 2174, 2009;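 active = inhibition above the mean of all tested compounds plus 3 SD, set per campaign, cut at about 14% in these data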;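 also: inhibitors block serine hydrolase probe labeling of LYPLA1 so polarization falls; 0% = enzyme with DMSO and 100% = wells lacking LYPLA1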
# Target sequence (O75608 whole entry, looked up): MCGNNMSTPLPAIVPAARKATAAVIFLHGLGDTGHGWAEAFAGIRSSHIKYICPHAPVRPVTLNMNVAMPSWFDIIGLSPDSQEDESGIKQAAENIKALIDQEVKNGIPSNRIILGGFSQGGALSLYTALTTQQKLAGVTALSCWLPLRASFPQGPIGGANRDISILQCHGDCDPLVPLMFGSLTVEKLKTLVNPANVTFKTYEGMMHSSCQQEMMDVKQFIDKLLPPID
# p97 inhibitor – inhibitors of human p97 ATPase, primary screen, biochemical; actives 0.42% (n = 220,000); inhibition, % at 8 µM; Transitional endoplasmic reticulum ATPase (Homo sapiens), P55072; recombinant p97 ATPase, Kinase-Glo ATP luminescence, 3 h; in the data active = inhibition above about 15%;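 also: 0% = DMSO vehicle and 100% = wells lacking enzyme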
# Rin1-Abl PPI inh – inhibitors of Rin1-Abl protein binding, primary screen, biochemical, TR-FRET. AID 588664, 2011. inhibition, % at 7.35 µM. actives 0.4% (n = 360,000); in the data active = inhibition above about 5%, passing the limit was not always enough
# LYPLA2 counter – LYPLA2 inhibitors, primary screen, counter-screen for PME1 inhibitor project, biochemical, fluorescence polarization, FP-Rh probe ABPP; AID 2177, 2009; Acyl-protein thioesterase 2 (Homo sapiens), O95372; inhibition, % at 5.9 µM; recombinant LYPLA2; actives 0.38% (n = 320,000);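 active = inhibition above the screen-wide mean plus 3 SD, limit set per campaign, cut at about 26% in these data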;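 also: 0% = LYPLA2 with DMSO and 100% = wells lacking LYPLA2 enzyme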
# Target sequence (O95372 whole entry, looked up): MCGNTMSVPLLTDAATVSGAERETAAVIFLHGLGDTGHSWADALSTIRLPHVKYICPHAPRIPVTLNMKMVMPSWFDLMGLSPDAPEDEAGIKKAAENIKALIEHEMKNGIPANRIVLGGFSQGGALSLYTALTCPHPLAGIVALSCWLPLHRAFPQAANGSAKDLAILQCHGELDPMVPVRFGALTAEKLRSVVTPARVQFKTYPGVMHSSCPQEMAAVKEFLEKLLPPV
# PREPL inhibitor – PREPL enzyme inhibitors, primary screen, biochemical, fluorescence polarization | Prolyl endopeptidase-like (Homo sapiens), Q4J6C6 | AID 2751, 2010 | actives 0.68% (n = 320,000) | recombinant PREPL, fluorescence polarization activity-based probe | inhibition, % at 5.96 µM; in the data active = inhibition above about 43%;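 also: 0% = enzyme with DMSO and 100% = wells lacking enzyme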
# Hck-Nef inh – inhibitors of Nef-activated human Hck kinase, primary screen, biochemical, Z-Lyte FRET, 384-well, Hck-YEEI. Tyrosine-protein kinase HCK (Homo sapiens), P08631. Recombinant Hck-YEEI plus Nef, Z-Lyte FRET kinase assay. inhibition, % at 20 µM. actives 0.68% (n = 220,000). AID 463187, 2010;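 active = Hck-Nef kinase inhibition above about 50%, limit read from the data; inactive = inhibition below that limit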;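 also: 0% = DMSO with Hck plus Nef and 100% = Hck alone without Nef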
# LYPLA2 conf – LYPLA2 inhibitors, retest, confirmation, counter-screen for PME1 inhibitor project, biochemical, fluorescence polarization, FP-Rh probe ABPP; recombinant LYPLA2; shares compounds with LYPLA2 counter; inhibition, % at 5.9 µM; actives 72% (n = 1,100);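 active = mean inhibition across replicates above the hit cutoff set in the primary screen, cut at about 26% in these data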;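 also: blocked labeling of the enzyme by serine hydrolase FP-Rh probe lowers polarization; 0% = enzyme with DMSO and 100% = wells lacking LYPLA2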
# LYPLA2 ABPP – LYPLA2 inhibitors in proteome, late-stage follow-up, gel-based competitive ABPP, fluorescence, assay provider. AID 652029, 2013. rhLYPLA2 in mouse brain proteome, gel ABPP FP-Rh. actives 30% (n = 150). shares compounds with LYPLA2 counter. inhibition, % at 20 µM;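 active = inhibition of LYPLA2 enzyme probe labeling above about 50%, limit read from the data; inactive = inhibition below that limit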;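 also: loss of FP-Rh probe labeling of the LYPLA2 gel band measured as band density; 0% = DMSO only control band and 100% = blank gel background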
# * = called active by the depositor; nt = not tested or not shown. This is a sample that favours compounds with a hit; in the whole collection about 1.7% have one here.
SMILES,LYPLA1 inh,p97 inhibitor,Rin1-Abl PPI inh,LYPLA2 counter,PREPL inhibitor,Hck-Nef inh,LYPLA2 conf,others
CC(=O)Nc1ccc(NC(=O)C(C)OC(=O)CN2C(=O)C3CCCCC3C2=O)cc1 (stereo not given),nt,nt,6,nt,nt,nt,nt,
COCCCNC(=O)c1sc2ncn(CC(=O)Nc3ccc(C)c(Cl)c3)c(=O)c2c1C,-11,-3,0,42*,12,14,35*,
COc1cc(S(=O)(=O)Nc2ccc(C)cc2)ccc1N=Cc1c(C)c(C#N)c(=O)n(C)c1O,-3,2,0,0,1,15,nt,
COc1cccc(CN(C)C(=O)c2ccc(Oc3ccccc3)cc2)c1OC,4,nt,-2,30*,12,nt,7,
O=C(OCc1ccc([N+](=O)[O-])cc1)c1cc(S(=O)(=O)N2CCCCC2)ccc1N1CCOCC1,2,nt,0,27*,8,nt,33*,
Cc1cc(=O)oc2cc3c(cc12)OCCO3,0,-1,1,2,-2,-2,nt,
Cc1ccc(OCCOC(=O)c2cc(S(=O)(=O)N3CCCCC3)ccc2N2CCOCC2)cc1,-1,nt,3,29*,17,nt,31*,
CCCN(CCC)C(=O)c1ccc2c(c1)S(=O)(=O)c1ccccc1C2=O,5,nt,-4,31*,6,nt,20,
Cc1cc(=O)oc2cc(Oc3ccc(C(N)=O)cc3[N+](=O)[O-])ccc12,4,12,0,33*,29,23,26*,
COc1cc(C(=O)N2CCN(C(=O)c3cc(-c4ccc(Br)cc4)n[nH]3)CC2)cc(OC)c1OC,-3,nt,0,28*,22,nt,32*,
Fc1ccc(C2=Nn3c(Cc4ccccc4F)nnc3SC2)cc1,3,-2,1,28*,-22,0,15,
Cc1ccc(C(=O)NCCCNC(=O)Cc2ccc(Cl)cc2)cn1,1,nt,1,1,2,nt,nt,
CC(=O)c1ccc(CCCCCCCCCC(=O)O)s1,3,-7,-1,59*,4,-1,57*,LYPLA2 ABPP=18
CC1(c2ccccc2)CC(C)(C)N2C(=O)C3(C(C#N)=C(N)Oc4cc(O)ccc43)c3cccc1c32 (stereo not given),-12,-1,5,-18,3,0,nt,
O=C(Nc1ccc(N2CCN(C(=O)c3ccco3)CC2)cc1)c1ccc(Br)cc1,1,nt,0,-1,-4,nt,nt,
Cc1cc(=O)n2nc(N3CCCC(C(=O)NC4CCCCC4C)C3)sc2n1 (stereo not given),0,nt,3,-3,-5,nt,nt,
CCOC(=O)c1ccc2ncc(C(=O)OCC)c(NCCN3CCOCC3)c2c1,2,nt,-4,-1,9,nt,nt,
O=C(Nc1ccc(N2CCCC2)cc1)c1cccc(-c2cc3ccccc3oc2=O)c1,-13,3,3,-7,10,1,nt,
COc1ccc(-c2noc3c2-c2nc(-c4ccc(C)cc4)sc2CC3)cc1,0,nt,-1,40*,-1,nt,-8,
Cc1cc(C)c(C(=O)N2CCCC(N3CCN(c4cccc(C(F)(F)F)c4)CC3)C2)o1 (stereo not given),10,nt,5,52*,19,nt,50*,LYPLA2 ABPP=31
Cc1cc(/C=C2\SC(=S)NC2=O)c(C)n1C,-5,2,-4,1,0,3,nt,
CCc1cc(=O)oc2c3c(cc(OCC(=O)N[C@H](C(=O)O)[C@H](C)CC)c12)OC(C)(C)CC3,3,nt,-3,7,6,nt,nt,
COc1ccc(Oc2ccc(N/C=C3/CCCC3=O)cc2)cc1,3,0,1,41*,3,3,36*,
O=C(O)c1nn(CC(=O)N2CCN(c3ncc(C(F)(F)F)cc3Cl)CC2)c(=O)c2ccccc12,3,nt,-2,26*,12,nt,30*,
COc1ccccc1Oc1ccc2c(c1)C(=O)N(c1cccc(O)c1)C2=O,-9,0,-3,51*,5,-1,51*,LYPLA2 ABPP=34
SMILES,LYPLA1 inh,p97 inhibitor,Rin1-Abl PPI inh,LYPLA2 counter,PREPL inhibitor,Hck-Nef inh,LYPLA2 conf,others
CC1=Nc2ccccc2/C1=C/c1sc(=O)n(CC(=O)N2CCCC2)c1O,-1,4,-1,-4,5,0,nt,
COc1ccc(CCNC(=O)c2ccc(NC(=O)CC3SC(N4CCCC4)=NC3=O)cc2)cc1 (stereo not given),0,nt,1,52*,18,nt,58*,LYPLA2 ABPP=25
Cc1ccc(C(=O)N2CCN(C)CC2)cc1S(=O)(=O)N1CCCCC1,nt,-4,-3,nt,nt,-8,nt,
CCOc1ccc(N2C(=O)CC(N3CCN(c4ccc(C(=O)c5ccncc5)cc4)CC3)C2=O)cc1 (stereo not given),5,0,1,29*,3,1,20,
COc1ccc(NC(=O)CN(C)CC(=O)N2CCCCCC2)cc1,nt,nt,1,nt,nt,nt,nt,
Cc1ccc(S(=O)(=O)N2CCN(C(=O)COC(=O)C3CCC3)CC2)cc1,4,nt,0,13,10,nt,nt,
O=C(O)c1ccccc1SCc1cn2cc(Cl)ccc2n1,2,0,-1,32*,-10,9,2,
Cc1ccc(C)c(S(=O)(=O)NCc2ccc(C(=O)N3CCC(Cc4ccccc4)CC3)cc2)c1,-2,-3,0,45*,21,1,47*,
O=C(Nc1ccccc1)c1cccc(C(=O)Nc2ccccc2)n1,-5,nt,2,-2,3,nt,nt,
Cn1c(=O)c2cc(NC(=O)NCc3ccc(F)cc3)ccc2n1Cc1cccc(C(F)(F)F)c1,nt,nt,-2,nt,nt,nt,nt,
Nc1nnc(SCC(=O)c2ccc([N+](=O)[O-])cc2)s1,-2,-2,0,29*,13,-27,14,
CCc1sc(-c2c(C#N)c(N)nc3c2CCCCCC3)cc1[N+](=O)[O-],0,0,1,45*,2,-2,39*,
O=C(/C=C/c1ccco1)N1CCN(C/C=C/c2ccccc2)CC1,2,-3,0,27*,23,6,24,
COc1ccc(N/C=C2/CCCCC2=O)cc1,-1,2,-2,3,7,-1,nt,
O=C(Nc1ccc(N2CCN(C(=O)c3ccco3)CC2)cc1)c1cc(Br)ccc1Cl,7,nt,2,44*,11,nt,49*,
